The supplement of paper PMC6555819

Experiments:
Experiment in all cases: PBM binding z-score (relative to random genomic background probes); higher = stronger binding; sequences stand for … in GC…GCGATTGACAGCGTAGAATGAAGG
[1] = system: LXRa:RXRa (NR concentration 270 nM, RXRa partner concentration 90 nM)
Outline: (§1)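 Ligand-free nuclear receptor dimers were bound for 1 h to custom Agilent 4×180K protein-binding microarrays. Detection used antibodies against each partner (one per run). Binding z-scores rest on regression-normalized fluorescence, with random background probes as the reference.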

[2] = system: LXRa homodimer (NR concentration 270 nM)
Outline: as §1

[3] = system: LXRb homodimer (NR concentration 270 nM)
Outline: as §1

[4] = system: PPARa:RXRa (NR concentration 270 nM, RXRa partner concentration 90 nM)
Outline: as §1

[5] = system: PPARg:RXRa (NR concentration 180 nM, RXRa partner concentration 90 nM)
Outline: as §1

[6] = system: PPARg:RXRa 270nM:90nM, anti-RXR (NR concentration 270 nM, RXRa partner concentration 90 nM)
Outline: as §1

[7] = system: PPARg:RXRa 30nM:10nM, anti-RXR (NR concentration 30 nM, RXRa partner concentration 10 nM)
Outline: as §1

[8] = system: PPARg:RXRa 90nM:30nM, anti-RXR (NR concentration 90 nM, RXRa partner concentration 30 nM)
Outline: as §1

[9] = system: PPARg:RXRa DBDmut IVT, anti-RXR (DBD mutation: RXRa K156A/R161A, NR concentration 270 nM, RXRa partner concentration 90 nM)
Outline: as §1

[10] = system: PPARg:RXRa IVT, anti-PPARg (NR concentration 270 nM, RXRa partner concentration 90 nM)
Outline: as §1

[11] = system: PPARg DBDmut:RXRa IVT, anti-PPARg (DBD mutation: PPARg1 K132A/R137A, NR concentration 270 nM, RXRa partner concentration 90 nM)
Outline: as §1

[12] = system: PPARg DBDmut IVT, anti-PPARg (DBD mutation: PPARg1 K132A/R137A, NR concentration 270 nM)
Outline: as §1

[13] = system: PPARg homodimer (NR concentration 180 nM)
Outline: as §1

[14] = system: PXR:RXRa (NR concentration 270 nM, RXRa partner concentration 90 nM)
Outline: as §1

[15] = system: PXR homodimer (NR concentration 270 nM)
Outline: as §1

[16] = system: RARa:RXR (NR concentration 270 nM, RXRa partner concentration 90 nM)
Outline: as §1

[17] = system: RARa homodimer (NR concentration 270 nM)
Outline: as §1

[18] = system: RARb:RXRa (NR concentration 270 nM, RXRa partner concentration 90 nM)
Outline: as §1

[19] = system: RARb homodimer (NR concentration 270 nM)
Outline: as §1

Sequence	PBM binding z-score [1]	PBM binding z-score [2]	PBM binding z-score [3]	PBM binding z-score [4]	PBM binding z-score [5]	PBM binding z-score [6]	PBM binding z-score [7]	PBM binding z-score [8]	PBM binding z-score [9]	PBM binding z-score [10]	PBM binding z-score [11]	PBM binding z-score [12]	PBM binding z-score [13]	PBM binding z-score [14]	PBM binding z-score [15]	PBM binding z-score [16]	PBM binding z-score [17]	PBM binding z-score [18]	PBM binding z-score [19]
ATCGAAAGGTCGAAGGTGCGTATACCCACCCGAA	3.22	0.0571	0.0928	4.12	3.21	3.25	1.01	2.44	-0.0152	1.39	0.552	0.658	0.794	2.17	-0.19	3.01	0.303	3.68	2.42
AGTCAAAGTTCAGGACGAGGTAACGTTAAGCACG	3.74	1.1	0.0351	3.34	4.29	4.64	2.03	3.86	-0.183	1.92	0.603	0.235	2.35	3.11	1.65	2.78	0.838	4.3	3.3
CGAACTAGGTCAAGGGACAGTGAAAGGCGACGTA	2.17	-0.308	-0.604	4.78	8.6	7.25	5.85	7.35	7.79	8.18	–	0.0336	1.42	0.929	-0.504	1.71	0.0645	3.92	2.99
CAAACTAGGTCACGAGAGGTCAAAGTCGAATGAC	8.28	8.5	2.4	6.78	10.7	8.59	6.83	8.87	8.71	9.18	3.71	4.06	5.24	–	3.95	7.58	2.65	5.51	5.6
CGTCAAAGATCAAGGTAACGTAACAGAAAGCAGC	-0.053	-0.313	-0.677	0.962	0.887	1.09	0.0515	0.332	0.519	0.642	0.647	0.471	0.374	0.00649	-0.253	0.485	0.251	0.252	-0.124
TGTCAACGTTCAAAGGTAACGTAAGTATCCACAC	0.794	-0.182	0.0417	1.49	2.58	2.69	1.18	2.07	-0.155	1.78	0.941	0.758	0.252	0.578	-0.0241	1.36	0.107	1.46	1
GATACAGGGTCGGCTAGAGGCCAGAGTATGGAAA	0.191	-0.632	-1.28	1.36	0.561	0.616	-0.167	0.215	-0.804	-0.134	-0.784	-0.716	0.88	0.712	-0.222	1.39	-0.471	1.56	1.32
CGAACTAGGTCAAGGACAGTAAATCTCCGCACGC	2.4	0.115	-0.249	4.71	7.56	6.25	3.88	6.02	7.9	7.98	5.28	4.25	3.13	1.1	0.317	2.19	0.685	3.67	2.91
CGTCCAAGGACAATGCTAGGTCAGTGAAAGCATT	–	–	–	0.16	–	–	–	–	–	–	–	–	–	–	–	–	–	–	–
ATATGTAGGTTAGGGTCAGTCAGAAAGTAGGGAA	–	–	–	4.61	–	–	–	–	–	–	–	–	–	–	–	–	–	–	–
AGAATGGGGTTATACGTAGATCAGGGAAGAAAGT	2.95	0.583	2.07	–	3.69	4	1.39	3.03	4.84	2.95	2.51	1.53	1.86	2.56	1.48	–	1.54	1.93	1.67
GGAACGAGGTCAAGTTGATAGCAGAGTTTGATGG	6.21	2.03	2.13	–	7.7	6.96	4.31	6.52	6.19	6.52	2.59	0.598	3.81	5.86	2.91	5.81	2.1	–	4.59
AGAACGAGGTCACGCTGAGTTGATAGCAGAGTAG	6.2	0.912	0.705	–	9.52	8.1	6.32	7.52	6.78	7.41	3.83	1.29	4.17	–	2.35	6.71	1.26	–	4.38
CGTCCAAGGTCAAAGGTCATTGAAGAGATGACGG	–	6.32	3.11	7.33	–	10	9.22	11.6	4.6	6.27	2.57	0.832	5.55	–	4.59	–	5.35	6.2	5.63
GGAACGAGGTCATTCGAGTTGATAGCATGGCGAT	6.43	1.91	1.68	–	6.59	6.55	3.27	5.58	5.42	5.89	0.79	0.0541	1.95	–	7.74	5.14	-0.0279	4.9	3.81
CCTTAGGGGTCACTGACAGGTTATAGCATTTGGA	6.55	1.33	0.926	–	9.33	8.43	5.34	7.46	4.82	5.5	1.68	2.53	4.49	6.32	0.503	–	2.05	–	4.99
CAAACAAGGTCACCGGAAGGTCAAAGTCCGCATG	–	6.36	2.43	6.58	8.84	7.81	4.78	7.17	5.54	6.66	3.88	3.51	10.2	–	4.84	–	5.98	–	5.88

Sequence	PBM binding z-score [1]	PBM binding z-score [2]	PBM binding z-score [3]	PBM binding z-score [4]	PBM binding z-score [5]	PBM binding z-score [6]	PBM binding z-score [7]	PBM binding z-score [8]	PBM binding z-score [9]	PBM binding z-score [10]	PBM binding z-score [11]	PBM binding z-score [12]	PBM binding z-score [13]	PBM binding z-score [14]	PBM binding z-score [15]	PBM binding z-score [16]	PBM binding z-score [17]	PBM binding z-score [18]	PBM binding z-score [19]
CAAACTAGGTCAAGAGGTCAAAGTTCGCTTCCCG	6.59	6.51	2.33	–	–	9.13	7.44	10.1	8.34	8.83	3.82	5.91	10.9	–	5.01	–	4.53	5.51	5.71
TATACAGGGTCAAAGGCCAAAGTACGAATGTCGA	6.59	3.06	2.44	–	9.55	7.98	7.57	8.54	2.77	5.37	2.17	1.63	4.71	5.05	0.969	–	1.74	4.76	3.7
CGTCAAAGGTCAGCAGGTCAGTGAAAGCGACGTG	6.48	2.22	1.28	–	8.46	7.84	4.46	7.02	4.94	5.73	1.7	1.47	7.06	5.39	0.608	–	4.86	–	5.42
CAAACCAGGTCAAAGGTCAAAGTCGAGCCAACCA	–	5.78	3.31	7.46	13.2	10.7	11.3	12	6.71	7.43	2.48	1.06	4.04	–	2.11	9.04	3.33	5.8	5.45
CGTCTAAGGTCATAGGAGGTCAGTGAAGACAGAT	–	5.68	1.55	6.24	6.42	6.7	3.31	5.55	3.95	4.85	1.68	1.09	6.3	–	6.55	–	3.85	5.66	5.47
CAAACGAGGTCAAAGGTCAAAGTCGAGCCAACCA	–	7.06	4.76	7.69	13.9	11.2	13.8	13.8	7.13	8.38	5.96	5.7	7.87	–	5.27	–	6.67	–	5.59
GGAACGAGGTCAAAGTTGATAGCATCTGTCGACG	5.98	1.61	2.26	–	–	8.63	8.72	9.4	6.14	6.45	0.31	1.24	2.56	5.91	2.54	6.93	0.429	5.18	4.02
GCTGCGAGGTCAACTGATGGTCAGCTAAAGCTCG	5.87	1.54	1.67	–	6.28	6.33	2.91	5.05	3.65	4.26	0.48	-0.29	3.57	5.49	0.673	5.93	0.38	–	4.83
GCTTAAGGGTCAAAGGTTATAGCATGAATAGAAT	6.57	1.93	1.36	–	11.7	9.09	8.73	9.85	3.81	5.94	2.24	1.36	4.8	–	0.657	–	1.94	–	4.32
TGTCAAAGTTCAAAGGTGACGTAAGTATCCACAC	6.41	4.7	1.8	–	9.47	7.89	6.06	7.61	0.732	5.07	1.7	1.53	5.33	6.34	5.43	–	2.52	5.36	4.05
CGTCCAAGGTCATAGAGGTCAGTGAATGCCGAGT	6.21	5.25	1.36	–	5.9	6.21	2.57	4.71	4.3	4.48	0.246	1.44	7.41	–	13.8	–	3.94	5.39	5.34
CGTCCAAGGTCAAGGTCAATGAAAGAGACTCGAA	6	1.82	1.11	–	7.25	6.84	3.28	5.67	3.68	5.34	2.6	2.44	4.82	5.3	1.41	5.88	3.2	5.75	4.92
AATACAGGGTCACGAGGCCAGAGTAGGTACGAAT	6	1.22	0.897	–	8.68	7.43	4.39	6.65	3.9	5.74	2.21	2.16	3.03	4.43	0.257	5.27	1.39	5.07	4.14
CCTTACGGGTCACGAGGTCATAGCACGACGAGCG	5.89	2.73	0.62	–	8.56	7.55	4.61	6.67	4.66	6.02	2.06	1.59	5.34	–	2.24	–	2.17	5.23	4.95
GCTTACAGGTCAAAGGTTATAGCATGAATAGAAT	–	2.63	1.4	–	11.5	9.51	8.9	10.5	5.27	6.3	2.55	3.43	3.21	6.17	0.923	7.96	0.992	4.93	3.69
ATCGAAAGGTCGACGAGGTGAGTAAACACCGTTT	3.58	0.0172	0.228	–	2.6	3.59	1.02	2.3	0.114	1.85	0.135	1.17	1.63	3.05	0.324	–	0.378	3.85	2.98
CGTCCAAGGTCACGGTCAGTGAAAGAGACTCGAA	6.12	0.892	0.155	–	7.75	7.26	4.16	6.37	4.83	5.66	1.95	0.958	4.68	4.93	0.843	6.25	2.14	–	4.71
